Screens: PubChem BioAssay, National Center for Advancing Translational Sciences (NCATS)
The list is not random: actives were taken first. Their share in the collection is about 11%.
HEK cytotox: cytotoxic compounds in HEK 293 cells | HEK 293 viability, ATP luminescence (CellTiter-Glo), 48-72 h | Potency, µM (titrated, usually from 115 µM), usual class: inhibitors | hit rate 6.6% among 94,000 | AID 1345083; note: nearly all actives have a fitted effect of over 60% in size
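HEK 293 cells seeded at 250 cells/well were exposed to compound for 48 or 72 hr at 37 degree Celsius. Viability taken as ATP content by CellTiter-Glo luminescence.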
hNpr1 antagonist: human Npr1 receptor antagonism. P16066. HEK293 hNpr1 GloSensor cGMP, ANP-stimulated luminescence. Potency, µM (titrated, usually from 46.3 µM), most hits filed as inhibitors. hit rate 1.6% among 76,000; calls by dose curve; note: nearly all actives have a fitted effect of over 60% in size
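HEK293 cells stably expressing human Npr1 and cGMP GloSensor pGS-40F, loaded 2 h with 2% GloSensor reagent, given compound 30 min at room temperature. Luminescence read before and 20 min after 0.1 nM hNppA.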
NIH3T3 tox: NIH 3T3 cell cytotoxicity; hit rate 4.3% among 94,000; AID 1345082; Potency, µM (top dose mostly 96.7 µM), actives largely listed as inhibitors; NIH 3T3 viability, CellTiter-Glo ATP luminescence, 48-72 h; note: nearly all actives have a fitted effect of over 55% in size
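Cells were seeded at 400 per well, treated with pin-transferred compound, and kept 48 or 72 hr at 37 °C before CellTiter-Glo addition and luminescence imaging of cellular ATP.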
FLuc inh: inhibitors of firefly (Photinus pyralis) luciferase. purified P. pyralis luciferase, luminescence, biochemical. Potency, µM (titrated, usually from 115 µM), usual class: inhibitors. hit rate 2.5% among 76,000; note: nearly all actives have a fitted effect of over 65% in size
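Purified 10nM P. pyralis luciferase with 10uM D-luciferin and 10uM ATP in 50mM Tris acetate pH 7.5, 10mM Mg acetate, 0.01% Tween-20, 0.05% BSA. qHTS titration; luminescence read by CCD imager.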
A number is an active result. Unless noted, calls come from the whole dose curve; as a rule, active = well fitted curve in the direction sought with a large enough effect; inconclusive = small, poorly fitted or top-dose-only effect, or another doubt; inactive = no such curve, though single readings can be large; an effect the other way counts as inactive or inconclusive.

Results for CN1CCN(Cc2nnc(C(=O)N3CCC[C@@H]3c3ccc(Br)cc3)n2Cc2ccccc2)CC1 ?
HEK cytotox: inconclusive; hNpr1 antagonist: inactive; NIH3T3 tox: inconclusive; FLuc inh: inactive

Results for O=C(Nc1ccccc1F)C1CCN(C(=O)c2ncn3c2COC(c2ccc(F)cc2)C3)CC1 (stereo unspecified) ?
HEK cytotox: inactive; hNpr1 antagonist: inactive; NIH3T3 tox: inactive; FLuc inh: inconclusive

How did O=S(=O)(c1ccc2c(c1)CCC2)N1CCCC1c1nncn1-c1ccccc1 (stereo unspecified) do in these assays?
HEK cytotox: inactive; NIH3T3 tox: inactive

How did C[C@H]1CCCN1C(=O)c1nnc(COc2cccc(C(F)(F)F)c2)n1-c1cccnc1 do in these assays?
HEK cytotox: inconclusive; hNpr1 antagonist: inactive; NIH3T3 tox: 100µM; FLuc inh: inactive

How did CCOc1ccc(S(=O)(=O)N2CCCN(C(=O)C3CC3)c3ccccc32)cc1 do in these assays?
HEK cytotox: inconclusive; hNpr1 antagonist: inactive; NIH3T3 tox: inactive; FLuc inh: inactive

How did O=c1c2c(n(Cc3cccnc3)n1CCc1ccccc1)CN(CC1CCOC1)CC2 (stereo unspecified) do in these assays?
HEK cytotox: inactive; hNpr1 antagonist: inactive; NIH3T3 tox: 45µM; FLuc inh: inactive

How did CCc1nc2c(c(-c3ccc(O)cc3)n1)CCN(Cc1ccc(OC)cc1)CC2 do in these assays?
HEK cytotox: inactive; hNpr1 antagonist: inactive; NIH3T3 tox: inactive; FLuc inh: inactive

How did O=C1[C@@H]2C[C@@H](CN2CC2CC2)Oc2ccccc2N1Cc1cccnc1 do in these assays?
HEK cytotox: inconclusive; hNpr1 antagonist: inactive; NIH3T3 tox: inactive; FLuc inh: inactive

Results for COc1ccc(-c2cc(N3CCCN(C(=O)c4ccc(OC)cc4OC)CC3)n[nH]2)cc1 ?
HEK cytotox: 40µM; hNpr1 antagonist: inconclusive; NIH3T3 tox: inconclusive; FLuc inh: inactive

How did O=C1[C@@H]2C[C@@H](CN2C2CCCC2)Oc2ccccc2N1Cc1ccccc1 do in these assays?
HEK cytotox: 100µM; hNpr1 antagonist: inactive; NIH3T3 tox: inconclusive; FLuc inh: inactive

What do the screens show for `COc1ccc(CN2CC3(CCN(C(=O)c4cccnc4)CC3)C2=O)cc1`?
HEK cytotox: inactive; NIH3T3 tox: inactive

What do the screens show for `O=C(NC1CC1)C1c2ccccc2C(=O)N(C2CCCCC2)C12CCCCC2` (stereo unspecified)?
HEK cytotox: 32µM; hNpr1 antagonist: inactive; NIH3T3 tox: inconclusive; FLuc inh: inactive

Results for O=C(Nc1ccon1)c1cnc2n[nH]c(-c3ccccc3)c2n1 ?
HEK cytotox: inconclusive; hNpr1 antagonist: inactive; NIH3T3 tox: 32µM; FLuc inh: inactive

How did COc1ccccc1-c1ccc(C(=O)N2CCC(NC(=O)c3ccc(F)cc3)CC2)cc1 do in these assays?
HEK cytotox: inactive; NIH3T3 tox: inactive

How did CSc1ccc(-c2cccc(CN3CCC(NC(=O)Nc4ccc(Cl)cc4)CC3)c2)cc1 do in these assays?
HEK cytotox: 22µM; NIH3T3 tox: 13µM

What do the screens show for `O=C(NCc1c[nH]c2ncccc12)c1cccnc1`?
HEK cytotox: inactive; hNpr1 antagonist: inactive; NIH3T3 tox: inactive; FLuc inh: inactive

Results for c1ccc2oc([C@H]3CCN(C4CCCCC4)C3)nc2c1 ?
HEK cytotox: inactive; hNpr1 antagonist: inconclusive; NIH3T3 tox: inactive; FLuc inh: inconclusive

How did CC(=O)NC[C@@H]1C=C(C)[C@H](Cc2nc3ccccc3[nH]2)C[C@H]1C(C)C do in these assays?
HEK cytotox: inconclusive; hNpr1 antagonist: inactive; NIH3T3 tox: inconclusive; FLuc inh: inactive

Results for Cc1ccc(CN2CC(Oc3ccccc3C(=O)NCc3ccccc3)C2)o1 ?
HEK cytotox: inconclusive; hNpr1 antagonist: inactive; NIH3T3 tox: inconclusive; FLuc inh: inactive

What do the screens show for `CC1=C[C@@H](CNCc2ccccc2F)[C@H](C(C)C)C[C@H]1Cc1nc2c(C)cccc2[nH]1`?
HEK cytotox: 25.1µM; hNpr1 antagonist: inconclusive; NIH3T3 tox: 28.2µM; FLuc inh: inactive

Results for COc1ccc(C(=O)NC2CCN(C(=O)c3ccc(-c4cccc(OC)c4)cc3)CC2)cc1 ?
HEK cytotox: inconclusive; NIH3T3 tox: inactive

How did CN(C)C(=O)C1CCCN1Cc1ccc(-c2cncnc2)cc1 (stereo unspecified) do in these assays?
HEK cytotox: inactive; NIH3T3 tox: inactive

Results for COCCNC(=O)Cc1c[nH]c2ncc(-c3ccc(OC)cc3)cc12 ?
HEK cytotox: inconclusive; hNpr1 antagonist: inactive; NIH3T3 tox: 22µM; FLuc inh: inconclusive

How did COc1ccc(OC)c(S(=O)(=O)N2CCCCCCNC(=O)[C@@H]3CCCC[C@@H]32)c1 do in these assays?
HEK cytotox: inactive; hNpr1 antagonist: inactive; NIH3T3 tox: inactive; FLuc inh: inactive

What do the screens show for `CC(c1ccc(F)cc1)N1Cc2cc(NC(=O)c3cccs3)ccc2OCC1=O` (stereo unspecified)?
HEK cytotox: 22.4µM; hNpr1 antagonist: inconclusive; NIH3T3 tox: inconclusive; FLuc inh: inactive

Results for COc1ccccc1-c1cccc(C(=O)N2CCN(C(=O)c3cccc(Cl)c3)CC2)c1 ?
HEK cytotox: 40µM; NIH3T3 tox: inconclusive

How did COCC(=O)N1CC(C(=O)NCc2cccc(F)c2)CC(c2ccc(F)c(C)c2)C1 (stereo unspecified) do in these assays?
HEK cytotox: inconclusive; hNpr1 antagonist: inactive; NIH3T3 tox: inactive; FLuc inh: inactive

What do the screens show for `COc1ncccc1-c1cnc2n[nH]c(-c3ccc4c(c3)OCO4)c2n1`?
HEK cytotox: 45µM; hNpr1 antagonist: inactive; NIH3T3 tox: 45µM; FLuc inh: inactive

Results for O=C1COc2ccc(Nc3ccccc3F)nc2CN1Cc1ccc(F)cc1 ?
HEK cytotox: 79.4µM; hNpr1 antagonist: inactive; NIH3T3 tox: inconclusive; FLuc inh: inactive

Results for CCOC(=O)[C@H]1C[C@]2(CCCCN(CCO)C2=O)N(C(=O)C(CC)CC)[C@H]1c1ccco1 ?
HEK cytotox: inconclusive; NIH3T3 tox: inactive

Results for CC(C)(Oc1nn(Cc2cccc(Cl)c2)c2ccccc12)C(=O)N1CCOCC1 ?
HEK cytotox: 89µM; hNpr1 antagonist: inconclusive; NIH3T3 tox: inconclusive; FLuc inh: inactive

What do the screens show for `CC(C)(C)c1ccc(-c2cc(C[C@H]3CNCC[C@H]3CC(=O)N3CCC(n4c(=O)[nH]c5ccccc54)CC3)no2)cc1`?
HEK cytotox: 22.4µM; hNpr1 antagonist: inactive; NIH3T3 tox: 25.1µM; FLuc inh: inactive

How did COc1ccc2nc(C[C@@H]3C[C@@H](C(C)C)[C@H](CNCc4ccccc4)C=C3C)[nH]c2c1 do in these assays?
HEK cytotox: 44.7µM; hNpr1 antagonist: inactive; NIH3T3 tox: 50.1µM; FLuc inh: inactive

Results for O=C(O)CCn1ncc2cc(OCC3CCN(C(=O)CCC(F)(F)F)CC3)ccc21 ?
HEK cytotox: inactive; hNpr1 antagonist: inactive; NIH3T3 tox: 13µM; FLuc inh: inactive
